Results filed as inconclusive are left out. A call without a number means that no potency is given here. Unmarked numbers belong to inactive results. Calls of active or inactive are those of the source. Calls come from the whole dose curve; as a rule, active = well fitted inhibition curve with a large enough effect; inconclusive = small, poorly fitted or top-dose-only effect; inactive = flat fitted curve, though single readings scatter.
Biological target: Glutathione peroxidase 1 (Homo sapiens) (UniProt P07203)
Sequence (P07203 whole entry, looked up): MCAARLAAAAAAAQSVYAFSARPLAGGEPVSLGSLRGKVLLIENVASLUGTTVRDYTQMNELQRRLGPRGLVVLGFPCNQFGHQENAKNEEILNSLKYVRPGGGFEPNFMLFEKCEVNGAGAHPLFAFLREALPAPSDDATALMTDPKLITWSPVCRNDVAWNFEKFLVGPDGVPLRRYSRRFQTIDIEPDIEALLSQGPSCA
Assay: Primary qHTS Assay for Inhibitors of Recombinant Selenoprotein Glutathione Peroxidase 1 (GPX1) (AID 1845191)
Settings: recombinant GPX1, GR-coupled NADPH fluorescence, 15 min; series mostly up to 48.8 µM
In short: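 10 nM GPX1 + cpd, 30 min RT; start w/ 1 mM GSH, 0.5 mM cumene hydroperoxide, 0.5 mM NADPH, 100 nM GR, 0.01% BSA; buffer 50 mM Tris-HCl pH 7.5, 2 mM EDTA, 150 mM NaCl; Fl 340/450, 0 & 15 min.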
Note: nearly all actives have a fitted effect of over 65% in size.

Question: Which Potency does the source give for `C=C1CCC2C(C)(C(=O)O)CCCC2(C)C1CCC1=CCOC1=O` (stereo not drawn) here?
Answer: Its Potency is “inactive”.

Question: For `NC(=O)c1nc(Nc2ccccc2)sc1NC(=O)C1CCCCC1`, which Potency is on record?
Answer: Its Potency is “inactive”.

Question: `COc1cc2ncnc(Oc3ccc(CC(=O)Nc4cnn(C(C)C)c4)cc3)c2cc1OC` was tested. Which Potency did it give?
Answer: Its Potency is “inactive”.

Question: Which Potency does the source give for `COC1=CC(=O)C=C(C)C12Oc1c(Cl)c(OC)cc(OC)c1C2=O` (stereo not drawn) here?
Answer: The Potency was “inactive”.

Biological target: Phospholipid hydroperoxide glutathione peroxidase GPX4 (Homo sapiens) (UniProt P36969)
Sequence (P36969 whole entry, looked up): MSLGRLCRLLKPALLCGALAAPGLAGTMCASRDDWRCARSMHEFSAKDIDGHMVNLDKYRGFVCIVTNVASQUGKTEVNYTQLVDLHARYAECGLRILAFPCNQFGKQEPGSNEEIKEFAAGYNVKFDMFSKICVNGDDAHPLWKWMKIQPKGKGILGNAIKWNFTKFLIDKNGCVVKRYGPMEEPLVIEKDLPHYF
Assay: Primary qHTS Assay for Inhibitors of Recombinant Selenoprotein Glutathione Peroxidase 4 (GPX4) (AID 1845192)
Settings: recombinant GPX4, GR-coupled NADPH fluorescence, 15 min; series mostly up to 50 µM
In short: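 NADPH consumption, followed by fluorescence at 340/450 nm between 0 and 15 min, reports GPX4 activity via coupled glutathione reductase (100 nM). Enzyme 200 nM was pre-exposed to compound 30 min; 0.5 mM cumene hydroperoxide and 1 mM GSH served as substrates.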

Question: For `CC(C)(C)c1ccc(NC(=O)N2CCN(c3ncccc3Cl)CC2)cc1`, which Potency is on record?
Answer: Its Potency is “inactive”.

Question: With `O=C(Nc1ccccc1)N1CCC(Cc2cnc3ccccc3c2)CC1` as the molecule, how does the Potency read?
Answer: The Potency was “inactive”.

Question: How did the Potency turn out when `C=C1C(=O)O[C@H]2C[C@@H](C)[C@@H]3CCC(=O)[C@@]3(C)C[C@H]12` was run?
Answer: The Potency was “inactive”.

Question: For `C=C1C(=O)OC2/C=C(\C)CC3C=C(CC/C=C(\C)CCC12)C(=O)O3` (stereo not drawn), which Potency is on record?
Answer: Its Potency is “inactive”.

Question: With `COc1cc(C(C)=O)c(OC)c2c1OC(C)(C)C=C2` as the molecule, how does the Potency read?
Answer: Its Potency is “inactive”.

Question: How did the Potency turn out when `C=CCc1ccc(OC(C)Cc2ccc(OC)c(OC)c2)c(OC)c1` (stereo not drawn) was run?
Answer: Its Potency is “inactive”.

Question: Which Potency does the source give for `C=C1C(=O)O[C@@H]2[C@H]3C(C)=CC(=O)C3=C(C)CC[C@@H]12` here?
Answer: The Potency was “inactive”.

Question: How did the Potency turn out when `Cc1ccc(OC[C@H](O)[C@H](C)NC(C)C)c2c1CCC2` was run?
Answer: Its Potency is “inactive”.

Question: With `O=C(NCCCn1ccnc1)c1cc(-c2ccco2)on1` as the molecule, how does the Potency read?
Answer: Its Potency is “inactive”.

Question: How did the Potency turn out when `O=C(COc1ccc2ccccc2c1Br)Nc1cccnc1` was run?
Answer: The Potency was “inactive”.

Question: `CC(=O)O[C@@H]1CC2C(/C=C(\C)C(=O)[C@@]3(O)C[C@@H](C)[C@H](OC(=O)c4ccccc4)C3/C=C/1C)C2(C)C` (stereo partly drawn) was tested. Which Potency did it give?
Answer: The Potency was “inactive”.

Question: How did the Potency turn out when `C/C=C(/C)C(=O)O[C@@H]1C[C@@H](OC(=O)CC(C)C)C2(C)C3C(=O)C=C(C)C2C3C1(C)C` (stereo partly drawn) was run?
Answer: Its Potency is “inactive”.

Question: With `C=C(C)C(=O)OC1CC2(C)OC(=CC2=O)C(=C)CC2OC(=O)C(=C)C12` (stereo not drawn) as the molecule, how does the Potency read?
Answer: The Potency was “inactive”.

Question: Which Potency does the source give for `C/C=C(/C)C(=O)OC1C=C2C3C(C)C(C)C(OC(=O)C(C)C(C)O)CC3(C)CCC2(C)C2(C)CC(OC(C)=O)C3C(C)(C)C(O)C(=O)CC3(C)C12` (stereo not drawn) here?
Answer: The Potency was “inactive”.

Question: Which Potency does the source give for `C=C1C(=O)O[C@@H]2C[C@H](C)C3=CC(=O)[C@H](O)[C@@]3(C)C[C@H]12` here?
Answer: Its Potency is “inactive”.

Question: `C=CC(=O)Nc1cccc(Nc2nc(Nc3ccc(NC4CN(CCF)C4)cc3OC)ncc2C(F)(F)F)c1` was tested. Which Potency did it give?
Answer: Its Potency is “inactive”.

Question: For `O=C(O)c1ccc(S(=O)(=O)N(Cc2ccc(OC(F)(F)F)cc2)c2ncc(C(F)(F)F)cc2Cl)cc1`, which Potency is on record?
Answer: The Potency was “inactive”.

Question: With `O=C(NC[C@H]1CN(c2ccc(N3CCOCC3=O)cc2)C(=O)O1)c1ccc(Cl)s1` as the molecule, how does the Potency read?
Answer: The Potency was “inactive”.

Question: With `C=CC(=O)Nc1cc(-n2c(=O)ccc3cnc4ccc(-c5ccc(NS(C)(=O)=O)cc5)cc4c32)ccc1C` as the molecule, how does the Potency read?
Answer: The Potency was “inactive”.

Question: Which Potency does the source give for `Cn1cc(-c2ccc(S(=O)(=O)n3ccc(/C=C/C(=O)Nc4ccccc4N)c3)cc2)cn1` here?
Answer: Its Potency is “inactive”.

Question: Which Potency does the source give for `O=C(Nc1ccnc(NC(=O)C2CC2)c1)c1c(Cl)cccc1Cl` here?
Answer: The Potency was “inactive”.

Question: How did the activity change, negative = inhibition turn out when `C[C@@H]1O[C@@H](O[C@H]2[C@@H](OC(=O)[C@]34CCC(C)(C)CC3C3=CCC5[C@@]6(C)C[C@H](O)[C@H](O[C@@H]7O[C@H](CO)[C@@H](O)[C@H](O)[C@H]7O[C@@H]7OC[C@@H](O)[C@H](O)[C@H]7O)[C@@](C)(C(=O)O)C6CC[C@@]5(C)[C@]3(C)CC4)OC[C@H](O)[C@@H]2O)[C@H](O)[C@H](O)[C@H]1O[C@@H]1OC[C@@H](O)[C@H](O)[C@H]1O` (stereo partly drawn) was run?
Answer: The activity change, negative = inhibition was 1.61% [at 9.73 µM].

Question: Which Potency does the source give for `O=S(=O)(c1ccccc1)N(CC(F)(F)F)c1ccc(C(O)(C(F)(F)F)C(F)(F)F)cc1` here?
Answer: Its Potency is “inactive”.

Question: How did the Potency turn out when `FC(F)(F)c1ccc(/C=C/c2nc(COc3ccc(CCCCn4ccnn4)cc3)co2)cc1` was run?
Answer: Its Potency is “inactive”.

Question: Which Potency does the source give for `CC(=O)OC(C)(C)/C=C/C(=O)[C@](C)(O)[C@H]1C(O)C[C@@]2(C)[C@@H]3CC=C4[C@@H](C=C(O[C@@H]5O[C@H](CO)[C@@H](O)[C@H](O)[C@H]5O)C(=O)C4(C)C)[C@]3(C)C(=O)C[C@]12C` (stereo partly drawn) here?
Answer: The Potency was “inactive”.

Question: How did the Potency turn out when `Cc1ccc(S(=O)(=O)N2CCC[C@H]2c2ccc(F)cc2)cc1` was run?
Answer: The Potency was “inactive”.

Question: With `C=C1C(=O)OC2C(OC(=O)C=C(C)C)C(C)=C3C(=O)C=C(C)C3C(O)C12` (stereo not drawn) as the molecule, how does the Potency read?
Answer: Its Potency is “inactive”.

Question: With `Nc1c(S(=O)(=O)c2ccccc2)c2nc3ccccc3nc2n1-c1ccc(F)cc1` as the molecule, how does the Potency read?
Answer: Its Potency is “inactive”.

Question: For `N#Cc1cccc(C(=O)Nc2cc(-c3ccccc3)nn2-c2ccccc2)c1`, which Potency is on record?
Answer: Its Potency is “inactive”.

Question: How did the Potency turn out when `Cc1ccc(C(=O)Nc2ccc(CN3CCN(C)CC3)c(C(F)(F)F)c2)cc1C#Cc1cnc2[nH]ncc2c1` was run?
Answer: Its Potency is “inactive”.

Question: For `O=C(Nc1ccc(C(F)(F)F)cn1)N1CCN(c2ncccc2C(F)(F)F)CC1`, which Potency is on record?
Answer: The Potency was “inactive”.

Question: Which Potency does the source give for `CC1=C(C(=O)Nc2cc(Cl)ccc2Cl)C(c2ccco2)C2=C(CCCC2=O)N1` (stereo not drawn) here?
Answer: The Potency was “inactive”.

Question: For `COc1ccc(C(=O)Nc2c(Cl)cncc2Cl)cc1OC1CCCC1`, which Potency is on record?
Answer: Its Potency is “inactive”.

Question: `C=C1CC[C@@H](O)[C@]2(C)C[C@H]3OC(=O)C(=C)[C@H]3CC12` (stereo partly drawn) was tested. Which Potency did it give?
Answer: The Potency was “inactive”.

Question: For `O=S(=O)(c1ccc(Cl)cc1)N1CCN(c2ccnc3cc(Cl)ccc23)CC1`, which Potency is on record?
Answer: Its Potency is “inactive”.

Question: For `C=C1CCC2C(C)(C(=O)O)CCCC2(C)C1CCC1=CCOC1=O` (stereo not drawn), which Potency is on record?
Answer: The Potency was “inactive”.

Question: For `NC(=O)c1nc(Nc2ccccc2)sc1NC(=O)C1CCCCC1`, which Potency is on record?
Answer: The Potency was “inactive”.

Question: `COc1cc2ncnc(Oc3ccc(CC(=O)Nc4cnn(C(C)C)c4)cc3)c2cc1OC` was tested. Which Potency did it give?
Answer: The Potency was “inactive”.

Question: How did the Potency turn out when `COC1=CC(=O)C=C(C)C12Oc1c(Cl)c(OC)cc(OC)c1C2=O` (stereo not drawn) was run?
Answer: Its Potency is “inactive”.

From PubChem BioAssay (NCATS)
